# An excerpt weighted towards active compounds, which were near 5.3% of everything screened.
# ALR H2O2 inh: human ALR oxidase inhibition via reduced H2O2 | purified ALR, DTT oxidation, H2O2 HRP-luminol luminescence | inhibition, % (concentration not given with the values) | 3.8% of 290,000 active | AID 485317;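 active = mean replicate inhibition above about 79%, with every replicate also reaching it, limit read from the data; inconclusive = only one of the two criteria met; inactive = mean below limit and not every replicate reaching it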
# Target sequence (P55789 whole entry, looked up): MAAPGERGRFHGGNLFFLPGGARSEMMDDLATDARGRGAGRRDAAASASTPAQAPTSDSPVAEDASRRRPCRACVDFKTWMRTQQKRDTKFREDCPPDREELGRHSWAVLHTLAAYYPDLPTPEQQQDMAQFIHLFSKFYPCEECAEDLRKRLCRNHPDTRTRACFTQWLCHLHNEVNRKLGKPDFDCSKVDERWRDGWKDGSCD
# SUMO Mot1 rescue: blocks SUMOylation pathway, rescuing yeast Mot1-301 growth. AID 2716. 1% of 320,000 active. growth rescue, % at 18.8 µM. S. cerevisiae Mot1-301 growth rescue, ATP luminescence, 38.5C; percent above DMSO median, 100 means doubled;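 active = every valid replicate shows activation above 250% relative to neutral control wells; inactive = the rest, any valid replicate at or below 250%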;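 also: OY570 slx delta 5 strain wells were the positive control but not used for scaling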
# M18AAP inhibitor: blocks P. falciparum M18 aspartyl aminopeptidase; recombinant PfM18AAP, H-Glu-NHMec fluorogenic cleavage; inhibition, % at 7.35 µM; 1.2% of 290,000 active;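 active = inhibition above the campaign mean inhibition over all tested compounds plus 3 SD, cut at about 28% in these data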;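 also: 0% = plate median of test compound wells and 100% = 2 mM ZnCl2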
# HIF activator: HIF pathway transcriptional activation. U2OS HRE-luciferase reporter, luminescence; normalized: DMSO 0%, desferrioxamine 100%. activation, % at 7.5 µM (by protocol). 0.32% of 300,000 active. AID 1910;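 active = mean activation of at least 10% of the iron chelator positive control signal, with at least half of replicates also reaching 10%; inconclusive = mean and replicate majority disagree about reaching 10%; inactive = mean and most replicates under 10%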
# * hit, by the source's call; i = inactive; ? = inconclusive; / = no result shown; + = active, no number.
SMILES,ALR H2O2 inh,SUMO Mot1 rescue,M18AAP inhibitor,HIF activator
CN(C)c1ccc(CNc2ccc3c(c2)ncn3C(C)(C)C)cc1,93*,-4,11,-1
COc1ccccc1/C=C1\SC(N2CCC(C)CC2)=NC1=O,-5,-9,2,3
COc1ccccc1OCC(=O)N(Cc1nnc(-c2ccccc2Cl)o1)C1CC1,-13,-17,/,1
NNC(=O)/C=C/c1ccc(Cl)cc1Cl,98*,10,-3,0
CC1CCCCC12NC(=O)N(CC(=O)OCc1cccc(F)c1)C2=O (configuration not stated),-1,3,/,/
CCN(CC)c1ccc(NC(=O)CN2CCN(c3ccccc3F)CC2)cc1,99*,-2,2,0
S=c1[nH]nc(-c2ccncc2)n1/N=C/C=C/c1ccccc1,92*,9,27,0
Cc1c(C)c(C)c(C(=O)c2ccc(NC(=O)c3ccccc3C(=O)O)cc2)c(C)c1C,96*,34,-1,1
O=C(Nc1cc([N+](=O)[O-])ccc1O)c1ccc2c(c1)C(=O)N(Cc1ccco1)C2=O,98*,-17,-2,0
O=C(O)C1=C(OCc2ccc(F)c(F)c2)C(=O)NCC1,-4,9,2,0
O=C(NCc1ccccc1)c1onc(CSc2ccc(F)c(F)c2)c1C(=O)NCc1ccccc1,-1,4,/,-3
CCOC(=O)c1sc2nc(C)nc(SCC(=O)N(C)C3CCS(=O)(=O)C3)c2c1C (configuration not stated),-4,4,-1,0
COCCn1c(SCC(=O)c2ccccc2)nc2ccccc2c1=O,97*,-4,1,0
O=C(/C=C/c1ccco1)Nc1sc2c(c1C(=O)O)CCC2,98*,23,6,0
Cc1ccc(CNC(=O)CN(CCc2ccccc2)S(C)(=O)=O)cc1,-4,14,-6,-1
Cc1cc(NC(=O)c2ccoc2C)ccc1Br,89*,94,/,/
CC(C)Cn1c(-c2ccco2)n[nH]c1=S,3,2,9,0
Cn1nnnc1SCC(=O)NCc1ccc2c(c1)OCO2,-11,-4,-11,1
Cc1ccc(NC(=O)c2cccc(NC(=O)CC3SC(N4CCCCC4)=NC3=O)c2)nc1 (configuration not stated),-3,2,/,2
COc1ccc(-c2nc(CSCC(=O)N3CCC(C(N)=O)CC3)c(C)o2)cc1OC,99*,-11,-13,0
CCc1nc(SCc2cccnc2)[nH]c(=O)c1C,99*,245,-3,-18
CC(OC(=O)c1ccc(-c2ccc(O)cc2)cc1)C(=O)NC1CCCCC1C (configuration not stated),34,750*,/,1
NS(=O)(=O)c1ccc(CNc2nc(-c3cccnc3)nc3ccccc23)cc1,-2,15,8,0
Cc1ccc(-c2nnc(SCC(=O)N/N=C/c3ccccc3C(=O)O)n2-c2ccc(C)cc2)cc1,-1,-3,2,-1
CCc1ccc(-c2nc(CCl)cs2)cc1,21,40,-9,3
SMILES,ALR H2O2 inh,SUMO Mot1 rescue,M18AAP inhibitor,HIF activator
COc1ccc(C(=O)Oc2cc(N)n(S(=O)(=O)c3ccccc3)n2)cc1,-2,3,-13,0
O=C(/C(=N/N=C/c1ccc(O)c(O)c1O)c1ccccc1)c1ccccc1,99*,10,22,0
Cc1ccccc1C(=O)Nc1ccccc1N1CCCCC1,-12,-4,2,0
Cc1c(N=C2NC(=O)/C(=C/c3ccc(O)cc3)S2)c(=O)n(-c2ccccc2)n1C,99*,-3,17,0
COc1cccc(/C=N/n2c(C3CCCCC3)n[nH]c2=S)c1OC,-5,26,4,-1
OCCC1CN(Cc2ccc3cccc(F)c3n2)CCN1Cc1ccccc1 (configuration not stated),1,10,0,0
COc1cccc(N2CCN(c3ccc4nnc(CCC(=O)Nc5ccccc5OC)n4n3)CC2)c1,80*,2,-1,0
Cc1nc2c(s1)sc1ccccc12,-5,8,6,2
O=C1C2CC(O)CN2C(=O)N1c1ccccc1 (configuration not stated),-4,13,3,-1
CCOC(=O)Cn1nc(C)c(NC(=O)c2ccc([N+](=O)[O-])c(C)c2)c1C,-2,399,2,0
CS(=O)(=O)N1CCC(Oc2ccccc2C(=O)N2CCC[C@H]2CO)CC1,1,-10,-16,1
Cc1cccc(N2CCN(C(=O)c3ccc4ccccc4c3)CC2C)c1 (configuration not stated),12,28,/,/
O=C(CCc1ccccc1)NNC(=S)NC(=O)c1ccccc1,98*,-10,28,0
C/C(=N\NC(N)=S)C1=CCC2C3CC[C@H]4CC(O)CC[C@]4(C)C3CC[C@]12C (some centres not stated),/,348*,24,0
OCCN1CCN(C(=S)c2ccc(Br)cc2)CC1,-3,-14,30*,0
Cc1ccccc1OCCC(=O)OCC(=O)NC1CCCCC1,-3,177,/,1
COc1cc2cc(C(=O)N3CCOCC3)cc(-c3ccc(C)cc3)c2cc1OC,-6,-6,-1,-1
CC1CCN(Cc2c(C(=O)N/N=C/c3ccccc3O)nnn2-c2nonc2N)CC1,/,-3,-8,31*
COc1ccc(C(C[N+](=O)[O-])c2c(C)[nH]n(-c3ccccc3)c2=O)cc1 (configuration not stated),-42,155,45*,1
CCS(=O)(=O)N1CCN(CC2CC3C=CC2C3)CC1 (configuration not stated),-5,349*,9,0
C=CCNC(=S)N/N=C(\C)c1ccccn1,22,-2,20,14*
CCCc1cc(=O)[nH]c(SCc2cccnc2)n1,97*,-16,5,/
O=C(c1cnn(C(=O)COc2ccc(Cl)cc2)c1)c1ccccc1O,15,53,30*,0
Cc1ccc(N2C(=O)CSC2c2cccs2)cc1 (configuration not stated),99*,11,-2,0
Cc1cc(C)cc(NC(=O)CSc2ncc(S(=O)(=O)c3ccccc3)c(=O)[nH]2)c1,99*,8,-1,-1
SMILES,ALR H2O2 inh,SUMO Mot1 rescue,M18AAP inhibitor,HIF activator
CCS(=O)(=O)C1=NSC2=NC(=O)/C(=C\c3ccc(OS(=O)(=O)c4ccccc4)c(OC)c3)C(=N)N21,97*,3,7,0
FC(F)(F)c1cccc(N2CCN(C3CC4CCC3C4)CC2)c1 (configuration not stated),3,i,2,-23
O=S(=O)(Cc1ccc(Cl)cc1)c1ncc(CO)n1Cc1ccccc1,-4,+,-3,0
COc1cc(NC(=O)c2ccc(Cl)cc2)c(Cl)cc1NC(=O)c1cccnc1,-15,-5,-1,0
Cc1cc(O)cc(C)c1NS(=O)(=O)c1ccc2ccccc2c1,79*,3,-6,-2
COCCCNC(=O)c1c(NC(=O)c2cccs2)sc2c1CCCC2,86*,-2,0,0
